Measured values published in PubChem BioAssay (NCI).
Where “and” joins values, the source holds several entries; their conditions need not be identical. Equal entries are not always repeated. Compounds without any hit were thinned out: in the full panel of roughly 83,000, 20% have a hit.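 A percent growth of 40 corresponds to 60% growth inhibition; 0 means no net growth; -100 means all cells died. Active threshold: below 10.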 Calls of active or inactive are those of the source. Where a SMILES comes first, the peptide text is derived from it. [ ]: non-standard residue; d: D form. ξ: configuration not given here. ξV = CC(C)C(N)C(=O)O

Each compound was assayed on SR leukemia (assay: NCI-60 one-dose screen, 48 h (100 = growth as untreated, 0 = no growth, -100 = all killed)). Conditions: 0.0025 µM.
Method: Growth inhibition of the SR human tumor cell line is measured as a screen for anti-cancer activity. Cells are grown in 96 well plates and exposed to the test compound for 48 hours. Compounds are tested at a single concentration, which is 10^-5 M for most compounds. The reported endpoint is percent growth (GI% or GIPRCNT), where numbers from 0 - 100% represent growth inhibition, and numbers from -100% - 0 represent cell death. For example, a value of 40 represents 60% growth inhibition. A value of 0 means no net growth occurred over the course of the experiment. A value of -40 indicates 40% of cells at the beginning of the experiment died by the end of the experiment. A value of -100 means all cells are dead at the end of the experiment.
NCI-60 Human Tumor Cell Lines Screen was performed using the standard one-dose NCI protocol, which is described in more detail at https://dtp.cancer.gov/discovery_development/nci-60/default.htm.
Compounds with GIPRCNT values below 10 were considered active. Activity score was based on GIPRCNT using the following formula: […]
Score is 0 for GIPRCNT values of 100 or above, 50 for GIPRCNT values of 0, and 100 for GIPRCNT values of -100.

Row | Compound | growth
1 | COc1cccc2c1C(=O)c1c(O)c3c(c(O)c1C2=O)C[C@@](O)(C(=O)CO)C[C@@H]3OC1CC(N)C(O)C(C)O1 (stereo not given in full) | 81.5% (inactive)

Same assay, conditions: 2.5 µM

Row | Compound | growth
2 | COc1cccc2c1C(=O)c1c(O)c3c(c(O)c1C2=O)C[C@@](O)(C(=O)CO)C[C@@H]3OC1CC(N)C(O)C(C)O1 (stereo not given in full) | -29.1% (active)

Same assay, conditions: 10 µM

Row | Compound | growth
3 | COc1cccc2c1C(=O)c1c(O)c3c(c(O)c1C2=O)C[C@@](O)(C(=O)CO)C[C@@H]3OC1CC(N)C(O)C(C)O1 (stereo not given in full) | -0.536% (active)

Same assay, conditions: 10 µM unless noted

Row | Compound | growth
4 | Nc1nc(=S)c2ncn(C3OC(CO)C(O)C3O)c2[nH]1 (stereo not given) | 119% (inactive)
5 | NNc1c2ccccc2nc2ccccc12 | 21.1% (inactive)
6 | CO[C@H](C(=O)[C@@H](O)[C@@H](C)O)[C@@H]1Cc2cc3cc(OC4CC(OC5CC(O)C(O)C(C)O5)C(O)C(C)O4)c(C)c(O)c3c(O)c2C(=O)[C@H]1OC1CC(OC2CC(OC3CC(C)(O)C(O)C(C)O3)C(O)C(C)O2)C(O)C(C)O1 (stereo not given in full) | 10.5% (inactive)
7 | O=[N+]([O-])C1=C(c2ccccc2)SC=C(c2ccccc2)S1 | 6.09% (active)
8 | Nc1ccc2cc3ccc(N)cc3nc2c1 | 106% (inactive) and 7.41% (active)
9 | CC(C)C(NC(=O)CN)C(=O)O (stereo not given) (H-Gly-[ξV]-OH) | 57% (inactive)
10 | CN(C)C(=S)SC(=S)N(C)C | 42.6% (inactive) and 52.1% (inactive)
11 | C[n+]1c2cc(N)ccc2cc2ccc(N)cc21 | 5.82% (active) and 0.679% (active) and -0.456% (active)
12 | CSC1SCC2C(=O)N(C)C(C(C)C)C(=O)OCC(NC(=O)c3cnc4ccccc4n3)C(=O)NC(C)C(=O)N(C)C1C(=O)N(C)C(C(C)C)C(=O)OCC(NC(=O)c1cnc3ccccc3n1)C(=O)NC(C)C(=O)N2C (stereo not given) | -37.7% (active)
13 | NNc1ccc2ccccc2c1 | 82.3% (inactive) and 94.9% (inactive)
14 | Nc1c2ccccc2nc2ccccc12 | 0.28% (active) and 18.5% (inactive) and 24.2% (inactive)
15 | O=C(/C=C/c1cccnc1)c1ccccc1 | 14.5% (inactive)
16 | O=C(/C=C/c1ccccn1)c1ccccc1 | -15.7% (active)
17 | CCN(CC)c1ccc(NC(C(=O)c2ccccc2)c2ccccc2)cc1 (stereo not given) | 14.3% (inactive)
18 | O=C(O)COc1ccc(OCC(=O)O)cc1 | 10.3% (inactive)
19 | CC1=CC(C)=Nc2ccc(Cl)cc2N1 | 91.1% (inactive)
20 | CCCCCC(C)c1ccc(O)c(C)c1 (stereo not given) | 94.3% (inactive)
21 | OCC(O)C(O)C(O)C(/C=N/Nc1ccccc1)=N/Nc1ccccc1 (stereo not given) | 58.8% (inactive)
22 | O=C(C(=Cc1ccccc1)C(=O)c1ccccc1)c1ccccc1 | 6.35% (active) and 108% (inactive)

Row | Compound | growth
23 | CC(=O)Nc1cc(C)ccc1C | 98.8% (inactive)
24 | CC[N+](CC)=c1ccc2nc3c(cc(N)c4ccccc43)oc-2c1 | -47.2% (active)
25 | O=C(Nc1ccc(C(=O)O)c(O)c1)c1ccccc1 | 113% (inactive) and 122% (inactive)
26 | CCCCCCCCCCSC(=N)N | -25% (active)
27 | CC(C)(C)CC(C)(C)c1ccc(OCCO)cc1 | 85.5% (inactive)
28 | NC1=C(Cl)C(=O)c2ccccc2C1=O | 46.4% (inactive)
29 | Cc1cc(NS(=O)(=O)c2ccc(N=Nc3cc(N=Nc4ccc(S(=O)(=O)Nc5cc(C)nc(C)n5)cc4)c4c(NC(=O)C(Cl)Cl)cccc4c3OC(=O)C(Cl)Cl)cc2)nc(C)n1 (tested in a mixture with another compound) | 103% (inactive) and 69% (inactive)
30 | CS(=O)(=O)OC1CC(n2ccc(=O)[nH]c2=O)OC1COC(c1ccccc1)(c1ccccc1)c1ccccc1 (stereo not given) | 78% (inactive)
31 | O=C1C=C(O)c2ccccc2C1=O.[Ag] | 103% (inactive)
32 | CC(=O)OCC(OC(C)=O)C(OC(C)=O)C(OC(C)=O)C(OC(C)=O)C(/C=N/Nc1ccccc1)=N/Nc1ccccc1 (stereo not given) | 2.05% (active)
33 | CN1CCN(CCCN2c3ccccc3Sc3ccc(C(F)(F)F)cc32)CC1 | 14.2% (inactive)
34 | Cc1cc(O)c(C(C)C)cc1Cl | 103% (inactive)
35 | O=c1ccn(C2CC(O)C(COC(c3ccccc3)(c3ccccc3)c3ccccc3)O2)c(=O)[nH]1 (stereo not given) | 33.2% [100 µM] (inactive)
36 | OCC1OC(n2cnc3c(=S)nc[nH]c32)C(O)C1O (stereo not given) | 112% (inactive) and 37.9% (inactive)
37 | COc1c(O)cc2oc3cc(O)c(CC=C(C)C)c(O)c3c(=O)c2c1CC=C(C)C | 7.13% (active)
38 | OC(CN1CCCC2CCCCC21)c1cc2ccccc2c2ccccc12 (stereo not given) | -36.1% (active)
39 | COC(=O)C1C(O)C(C)C(O)C(C)C=C(C)C2=C3C(=C(C)C(=O)c4c(O)c(c(C)c(OC(C)=O)c43)NC(=O)C(C)=C/C=C\C(C)C(O)C(C)C1O)OCO2 (stereo not given) | 138% (inactive)
40 | NC(=O)SCC(=O)NNc1ccccc1 | 111% (inactive)
